Laboratory results from PubChem BioAssay (NCI).
Compounds without any hit were thinned out: in the full panel of roughly 83,000, 20% have a hit.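 For each line, cells grew in 96-well plates with the test compound present at a single concentration for 48 hours.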 A number with no mark means an inactive call. Calls of active or inactive are those of the source.

System: EKVX NSCLC
Assay: NCI-60 one-dose screen, 48 h (100 = growth as untreated, 0 = no growth, -100 = all killed)
Conditions: 10 µM unless noted
Description: Growth inhibition of the EKVX human Non-Small Cell Lung tumor cell line is measured as a screen for anti-cancer activity. Cells are grown in 96 well plates and exposed to the test compound for 48 hours. Compounds are tested at a single concentration, which is 10^-5 M for most compounds. The reported endpoint is percent growth (GI% or GIPRCNT), where numbers from 0 - 100% represent growth inhibition, and numbers from -100% - 0 represent cell death. For example, a value of 40 represents 60% growth inhibition. A value of 0 means no net growth occurred over the course of the experiment. A value of -40 indicates 40% of cells at the beginning of the experiment died by the end of the experiment. A value of -100 means all cells are dead at the end of the experiment.
NCI-60 Human Tumor Cell Lines Screen was performed using the standard one-dose NCI protocol, which is described in more detail at https://dtp.cancer.gov/discovery_development/nci-60/default.htm.
Compounds with GIPRCNT values below 10 were considered active. Activity score was based on GIPRCNT using the following formula: […]
Score is 0 for GIPRCNT values of 100 or above, 50 for GIPRCNT values of 0, and 100 for GIPRCNT values of -100.

| Compound | growth |
| --- | --- |
| CCc1nc2c(=O)[nH]cnc2o1 | 104% |
| COc1cc(-c2cc(-c3ccc(N(C)C)cc3)nc(N3CCC(O)CC3)c2C#N)cc(OC)c1OC | 21.7% |
| O=C1/C(=C/c2cccs2)SC(=S)N1CCCN1CCOCC1 | 94.8% |
| O=C(/C=C/c1cn(-c2ccccc2)nc1-c1ccc([N+](=O)[O-])cc1)c1ccc(Cl)cc1 | 60.7% |
| CC1=NN(c2nc(SCC(=O)Nc3nc4ccc(C)cc4s3)nc(-c3ccccc3)c2C#N)C(=O)C1 | 106% |
| CCOC(=O)C(=Cc1cccc(Cl)c1)C(=O)OCC | 78.7% |
| COc1ccc2c(O)c(/C=C3\N=Nc4ccccc43)oc2c1C[C@@H]1CCNC[C@H]1F | 64.5% |
| CN(C)c1ccc(Nc2cc(-c3cccc(OC(F)(F)F)c3)nc3ccc(N4CCCC4)cc23)cc1 | 89.3% |
| N#C/C(=C\c1ccc(Br)cc1)n1nnc2ccc(F)cc21 | 49.9% |
| CCN(c1ccc(Cl)cc1)c1nc(-c2ccc([N+](=O)[O-])cc2)cs1 | 79.5% |
| CCOC(=O)/C=C1\S/C(=N\Nc2cc(=O)[nH]c3ccc(Cl)cc23)N(c2ccccc2)C1=O | 100% |
| C=C(C)[C@@H]1CC[C@]2(C(=O)NCCNCCN)CC[C@]3(C)[C@H](CC[C@@H]4[C@@]5(C)C/C(=C/c6ccncc6)C(=O)C(C)(C)[C@@H]5CC[C@]43C)[C@@H]12 | 92.2% |
| Cc1cccnc1NC(=S)Nc1ncccc1C | 95.6% |
| Fc1cccc(CNc2c3ccccc3nc3ccccc23)c1F | 62.9% |
| CC1Cc2c(Cl)ncnc2N(C)c2ccc(F)cc21 (stereo not given) | 87.6% |
| COC(=O)[C@]1(C)CCC[C@]2(C)[C@H]3C[C@H]4C(C(C)C)=C[C@]3(CC[C@H]21)[C@H]1[C@@H]4[C@@H](OCCC#N)CC[C@@H]1OCCC#N | 29.9% |
| CO/N=C(/C)c1ccc(NC(=O)CSc2nnc(-c3ccncc3)n2-c2ccccc2)cc1 | 64.3% |
| CCCCCCC1(C)NCCO1 (stereo not given) | 112% |
| O=C(O)CCCN1C(=O)/C(=C/C(Cl)=C/c2ccccc2)SC1=S | 40.2% |
| N#CC1=C(N)Oc2c(sc3c(Br)cccc23)C1c1ccc(F)cc1 (stereo not given) | 45.6% |

| Compound | growth |
| --- | --- |
| Cc1nc(N2CCOCC2)sc1S(N)(=O)=O | 101% |
| CC(=O)c1cc(O)c2ccccc2c1O | 78.9% |
| COc1cc(C(=O)n2nc(N3CCN(C)CC3)c3cc(N)ccc32)cc(OC)c1OC | 34.1% |
| O=C1N[C@@H]2NC(=[N+]3CCOCC3)N[C@@H]2N1 | 102% |
| Clc1ccc2c(c1)N(c1ncnc3ccc(-c4cnc5[nH]ncc5c4)cc13)CC2 | 16.8% |
| O=C(/C=C/c1ccccc1)c1cccc(OCCCOc2cccc(C(=O)/C=C/c3ccccc3)c2)c1 | 103% |
| COc1ccc2c(c1)[n+]([O-])c(C(=O)/C=C/C=C(\Cl)c1cc(OC)c(OC)c(OC)c1)c(C)[n+]2[O-] | 85.6% |
| C#CCOc1cccc(Nc2ncnc3ccc(NC(=O)CCl)cc23)c1 | -45.2% (active) |
| COc1cc(N2C(=O)[C@H](O)C2c2ccc(SC)cc2)cc(OC)c1OC (stereo not given in full) | 36.7% |
| C=CCc1c(O)c(C(=O)/C=C/c2ccc(Cl)cc2)c(OC)c2ccoc12 | 56.3% |
| Cc1cccc2c1NC(=O)C2(c1ccc(O)cc1)c1ccc(O)cc1 | 75.7% |
| Cn1ccc2c3c(ccc21)CC3=O | 103% |
| Cc1ccccc1/C=C1\CN(C(=O)OC(C)(C)C)C/C(=C\c2ccccc2C)C1=O | 55.6% |
| COC(=O)/C(CCC=C(C)C)=C1\[C@@H](OC(C)=O)C[C@@]2(C)[C@H]1C[C@@H](O)[C@H]1[C@@]3(C)CC[C@H](NCCN)[C@@H](C)[C@@H]3CC[C@@]12C | 82.2% |
| Cc1ccc(NC(=S)NNC(=S)NNc2ccccc2)cc1C | 108% |
| Cc1nnc(NC(=O)c2nc(S(=O)(=O)Cc3ccc(F)cc3)ncc2Cl)s1 | 90.5% |
| CC(C)CCNC(=O)Cn1cccc(NC(=O)OCc2ccccc2)c1=O | 101% |
| COc1cc(-c2nc(SCCC(C)C)nc(Nc3ccccc3Cl)c2C#N)cc(OC)c1OC | 93.3% |
| N#Cc1cccc(NC(=O)c2oc3ccccc3c2-c2cnn(-c3ccccc3)c2)c1 | 76.5% [50 µM] |
| Cc1cccc(N2CCN(CC(O)COc3ccc(Cl)cc3)CC2)c1 (stereo not given) | 96.8% |
